High-throughput results: PubChem, National Center for Advancing Translational Sciences (NCATS)
This is a sample that favours compounds with a hit; in the whole collection about 11% have one here.
HTT ATP protect: Huntington cell model cytoprotection by ATP luminescence | PC12 HTT-Q103 induced, cytoprotection, ATP luminescence, 40 h | Potency, µM (titrated, usually from 56.4 µM), most hits filed as activators | 230,000 tested, 0.14% active | AID 1471; further: nearly all actives have a fitted effect of over 45% in size
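Cells were plated at 1500 per well in phenol red-free DMEM with 5% equine and 5% calf serum. Tebufenozide (100 nM final) and compounds were added, then ATPlite reagent, and luminescence was read.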
HttQ103 aggreg: inhibitors of mutant huntingtin aggregate formation in PC12 cells | PC12 HttQ103-GFP aggregates, Acumen cytometry, 40 h | Potency, µM (series often up to 46.1 µM), actives largely listed as inhibitors | 220,000 tested, 1.1% active | AID 1688; further: nearly all actives have a fitted effect of over 60% in size
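PC12/HTTQ103-GFP, ecdysone-inducible; teb 100 nM; cpd qHTS titration; GFP aggregates read on laser cytometer, Ex 488/Em 500-530 nm.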
PNC inhibitor: blocks assembly of the perinucleolar compartment; PC3M PTB-GFP, PNC prevalence imaging, 16 h; hits give low values; 140,000 tested, 3.1% active; activity change (PNC), negative = inhibition, % at 10 µM; AID 2417;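 active means readout at or below -70, meaning at least 70% loss of cells showing the perinucleolar compartment, a nuclear body marking cancer cells; inconclusive means readout between -30 and a set limit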
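Read-out is percentage of cells bearing a perinucleolar compartment, from automated 20x imaging of fixed, Hoechst-stained PC3M PTB-GFP cells. Cells were seeded 4 h, then exposed 16 h to compound (23 nl of library stock) in duplicate plates.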
RGS12 GoLoco inh: RGS12 GoLoco-Gai1 interaction inhibition; P63096; 230,000 tested, 0.44% active; Gai1:RGS12 GoLoco peptide FP, rhodamine, 10 min; Potency, µM (highest dose often 61.6 µM), usual class: inhibitors; active means well fitted inhibition curve with a large enough effect, not every such curve was filed as active; inactive means no such curve, though single readings can be large or run the other way; further: nearly all actives have a fitted effect of over 30% in size
Target sequence (P63096 whole entry, looked up): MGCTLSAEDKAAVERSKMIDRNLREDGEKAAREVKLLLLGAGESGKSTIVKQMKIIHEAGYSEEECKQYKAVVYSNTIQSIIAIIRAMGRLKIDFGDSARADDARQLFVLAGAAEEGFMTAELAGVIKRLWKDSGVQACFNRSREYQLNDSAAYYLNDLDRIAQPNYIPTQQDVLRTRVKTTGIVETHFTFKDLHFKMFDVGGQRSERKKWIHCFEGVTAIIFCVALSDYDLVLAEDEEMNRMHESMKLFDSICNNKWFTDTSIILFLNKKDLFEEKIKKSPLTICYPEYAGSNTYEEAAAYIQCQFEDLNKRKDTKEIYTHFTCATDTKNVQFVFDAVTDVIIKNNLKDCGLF
HPGD inh: blocks human HPGD enzyme activity; purified HPGD, NADH fluorescence kinetic, PGE2 substrate; Potency, µM, hits mostly inhibitors; 150,000 tested, 4.3% active; AID 894; active means well fitted inhibition curve with a large enough effect, not every such curve was filed as active; inconclusive means small, poorly fitted or top-dose-only effect, or another doubt; inactive means no such curve, though single readings can be large or run the other way
Target sequence (P15428 whole entry, looked up): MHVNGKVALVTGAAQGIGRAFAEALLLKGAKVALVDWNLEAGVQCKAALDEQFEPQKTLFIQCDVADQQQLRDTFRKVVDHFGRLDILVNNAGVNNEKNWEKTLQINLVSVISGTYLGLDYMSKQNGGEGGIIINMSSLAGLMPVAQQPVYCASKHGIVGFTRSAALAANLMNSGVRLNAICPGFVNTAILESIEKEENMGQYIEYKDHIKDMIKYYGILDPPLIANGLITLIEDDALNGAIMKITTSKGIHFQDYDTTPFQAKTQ
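NADH formation kinetics: reaction with 30 uM PGE2 and 1 mM NAD+ (final), 20 nM enzyme, Tris-HCl pH 8 with Tween 20, after 15 min compound preincubation at room temperature. Fluorescence change, last versus first of five reads.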
ALDH1A1 block: ALDH1A1 (human) enzyme inhibition; Potency, µM (series often up to 75.3 µM), hits mostly inhibitors; AID 1030; Purified ALDH1A1, NADH fluorescence, propionaldehyde substrate; 220,000 tested, 7.3% active; active means well fitted inhibition curve with a large enough effect, not every such curve was filed as active; inconclusive means small, poorly fitted or top-dose-only effect, or another doubt; inactive means no such curve, though single readings can be large or run the other way
A number is an active result; [ ] = another dose, or the depositor's remark. Unless noted, the call rests on the fitted dose curve; in most records, active means well fitted curve in the direction sought with a large enough effect; inconclusive means small, poorly fitted or top-dose-only effect, or another doubt; inactive means no such curve, though single readings can be large; an effect the other way counts as inactive or inconclusive.

What do the screens show for `COc1ccc(CNC(=O)[C@H]2C[C@@H]2[C@H](NP(=O)(c2ccccc2)c2ccccc2)c2ccccc2)cc1OC`?
HTT ATP protect: inactive; RGS12 GoLoco inh: inactive; HPGD inh: inactive; ALDH1A1 block: inactive

How did O=C(CS)Nc1ccc2ccccc2c1 do in these assays?
HTT ATP protect: inactive[10 µM]; HttQ103 aggreg: inactive[9.22 µM]; RGS12 GoLoco inh: inactive

What do the screens show for `CC(C)c1ccc(NC(=O)C(c2ccccc2)N(Cc2ccco2)C(=O)CC2NC(=O)NC2=O)cc1` (configuration not stated)?
HTT ATP protect: inactive; HttQ103 aggreg: inactive; RGS12 GoLoco inh: inactive; ALDH1A1 block: 7.94µM

Results for C/C(Cn1nc([N+](=O)[O-])cc1C)=N\NC(=O)COc1ccccc1[N+](=O)[O-] ?
HTT ATP protect: inactive[10 µM]; HttQ103 aggreg: inactive; PNC inhibitor: inconclusive; RGS12 GoLoco inh: inactive; HPGD inh: inactive; ALDH1A1 block: 14µM

How did OC(CNc1nc2ccccc2s1)c1ccccc1 (configuration not stated) do in these assays?
HTT ATP protect: inactive; HttQ103 aggreg: inactive; PNC inhibitor: -82; RGS12 GoLoco inh: inactive; HPGD inh: 10µM; ALDH1A1 block: inactive

Results for CCCN(CCC)C(=O)CSc1nc2ccccc2c(=O)n1C1CCCC1 ?
HTT ATP protect: inactive[10 µM]; HttQ103 aggreg: inactive; PNC inhibitor: inconclusive; RGS12 GoLoco inh: inactive; HPGD inh: inactive; ALDH1A1 block: inactive

Results for Cc1ccc(C)c(NS(=O)(=O)c2cc(C(=O)O)ccc2Cl)c1 ?
HPGD inh: inactive; ALDH1A1 block: inactive

What do the screens show for `O=C(Nc1cc(Cl)ccn1)C1CCN(S(=O)(=O)c2cccs2)CC1`?
HTT ATP protect: inactive; HttQ103 aggreg: inactive[9.22 µM]; PNC inhibitor: inactive; RGS12 GoLoco inh: inactive; HPGD inh: inactive; ALDH1A1 block: 8.9µM

How did Cc1nc(C)c(C(=O)C2=C(O)C(=O)N(CCCN(C)C)C2c2ccco2)s1 (configuration not stated) do in these assays?
HTT ATP protect: inactive[0.074 µM]; HttQ103 aggreg: inactive; PNC inhibitor: -81; RGS12 GoLoco inh: inactive; HPGD inh: inactive; ALDH1A1 block: inconclusive

Results for CN1CCN(c2nc3c(c(=O)n(C)c(=O)n3C)n2Cc2cccc3ccccc23)CC1 ?
HTT ATP protect: inactive; HttQ103 aggreg: inactive; PNC inhibitor: inactive; RGS12 GoLoco inh: inactive; HPGD inh: inactive; ALDH1A1 block: 11µM

Results for N[C@@H](CSc1nc2ccccn2c1[N+](=O)[O-])C(=O)O ?
HTT ATP protect: inactive[10 µM]; RGS12 GoLoco inh: inactive[14.2 µM]; HPGD inh: inactive; ALDH1A1 block: inactive[13.5 µM]

What do the screens show for `COc1ccc(NC2=C(c3ccc(OC)cc3)C(=O)c3ccccc32)cc1`?
HTT ATP protect: inactive[10 µM]; HttQ103 aggreg: inactive; PNC inhibitor: inconclusive; RGS12 GoLoco inh: inactive; HPGD inh: inactive; ALDH1A1 block: inactive

How did Cc1ccc(-c2[nH]c3ccccc3c2C(C[N+](=O)[O-])c2ccco2)cc1 (configuration not stated) do in these assays?
HTT ATP protect: inactive; HttQ103 aggreg: inconclusive; PNC inhibitor: inactive; RGS12 GoLoco inh: inactive; HPGD inh: inactive; ALDH1A1 block: 28µM

Results for Cc1ccc(OCCN2C(=O)C(=O)c3cc(C)ccc32)cc1 ?
HTT ATP protect: inactive[10 µM]; HttQ103 aggreg: inactive[9.22 µM]; RGS12 GoLoco inh: inactive; ALDH1A1 block: inconclusive

Results for CC(C)(C)c1cc2c(O)c(c1)Cc1cc(C(C)(C)C)cc(c1O)Cc1cc(C(C)(C)C)cc(c1O)Cc1cc(C(C)(C)C)cc(c1O)Cc1cc(C(C)(C)C)cc(c1O)Cc1cc(C(C)(C)C)cc(c1O)Cc1cc(C(C)(C)C)cc(c1O)Cc1cc(C(C)(C)C)cc(c1O)C2 ?
HTT ATP protect: inactive[10 µM]; RGS12 GoLoco inh: inactive[14.2 µM]; HPGD inh: inactive; ALDH1A1 block: inactive[13.5 µM]

Results for CCc1cc2c(=O)n(Cc3ccco3)c(SCC(=O)NC3CCS(=O)(=O)C3)nc2s1 (configuration not stated) ?
HTT ATP protect: inactive[10 µM]; HttQ103 aggreg: inactive; RGS12 GoLoco inh: inactive; ALDH1A1 block: 10µM

What do the screens show for `N#C/C(=C/c1ccc(N2CCOCC2)o1)c1nc2ccccc2[nH]1`?
HTT ATP protect: inactive[10 µM]; HttQ103 aggreg: inactive; PNC inhibitor: inconclusive; RGS12 GoLoco inh: inactive; HPGD inh: inactive; ALDH1A1 block: inactive

What do the screens show for `Cn1cccc1C(=O)N1CCC2(CC1)CN(C(=O)Nc1ccccc1)C2`?
HTT ATP protect: inconclusive; RGS12 GoLoco inh: inactive; HPGD inh: inactive; ALDH1A1 block: inactive

Results for CCn1c2ccccc2c2cc(NC(=O)CSc3nnc(C4CC4)n3Cc3ccco3)ccc21 ?
HTT ATP protect: inactive[10 µM]; HttQ103 aggreg: inactive; PNC inhibitor: inactive; RGS12 GoLoco inh: inactive; HPGD inh: inconclusive; ALDH1A1 block: 17.8µM

What do the screens show for `O=C(Nc1nnc(-c2ccco2)o1)c1ccc([N+](=O)[O-])s1`?
HTT ATP protect: inactive; HttQ103 aggreg: 11µM; RGS12 GoLoco inh: inactive; ALDH1A1 block: inconclusive

How did COC(=O)c1ccc2c(c1)S(=O)(=O)NC(=NCc1ccco1)S2 do in these assays?
HTT ATP protect: inactive[10 µM]; HttQ103 aggreg: inactive; PNC inhibitor: inactive; RGS12 GoLoco inh: inactive; HPGD inh: 14µM; ALDH1A1 block: inactive

What do the screens show for `NC(=O)N/N=C/c1coc2ccc(O)cc2c1=O`?
HTT ATP protect: inactive[10 µM]; HttQ103 aggreg: inactive[9.22 µM]; RGS12 GoLoco inh: inactive; ALDH1A1 block: 18µM

Results for NC(=O)c1cc2ccccc2oc1=NCc1ccccc1 ?
HTT ATP protect: inactive; HttQ103 aggreg: inactive; PNC inhibitor: inactive; RGS12 GoLoco inh: inactive; HPGD inh: inactive; ALDH1A1 block: inactive

What do the screens show for `C[N+](C)(C)c1ncnc2c1ncn2[C@@H]1CCCCO1`?
HTT ATP protect: inactive[10 µM]; RGS12 GoLoco inh: inactive[14.2 µM]; HPGD inh: inactive; ALDH1A1 block: inactive[13.5 µM]

How did COc1ccc(C2C(C#N)=C(C)NC3=C2C(=O)c2ccccc23)cc1 (configuration not stated) do in these assays?
HTT ATP protect: inactive; HttQ103 aggreg: inactive; PNC inhibitor: inactive; RGS12 GoLoco inh: inactive; HPGD inh: inactive; ALDH1A1 block: inconclusive

What do the screens show for `CCCN1C(=O)/C(=N\OCC(=O)NC23CC4CC(CC(C4)C2)C3)c2ccccc21`?
HTT ATP protect: inactive[10 µM]; HttQ103 aggreg: inconclusive; PNC inhibitor: inactive; RGS12 GoLoco inh: inactive; HPGD inh: 16µM; ALDH1A1 block: 0.28µM

Results for Cc1ccc(CNC(=O)CCCNS(=O)(=O)c2cccc3nonc23)cc1 ?
HTT ATP protect: inactive; HttQ103 aggreg: inactive; PNC inhibitor: inactive; RGS12 GoLoco inh: inactive; HPGD inh: inactive; ALDH1A1 block: 7.1µM

How did O=C(NCc1ccco1)/C(=C\c1cccnc1)NC(=O)c1ccccc1F do in these assays?
HttQ103 aggreg: inactive; PNC inhibitor: inactive; RGS12 GoLoco inh: inactive; HPGD inh: inactive; ALDH1A1 block: inactive

Results for O=C(CSc1nnc(CN2CCOCC2)n1-c1ccccc1)N1CCc2ccccc21 ?
HTT ATP protect: inactive; HttQ103 aggreg: inactive; PNC inhibitor: inactive; RGS12 GoLoco inh: inactive; HPGD inh: inactive; ALDH1A1 block: 7.94µM
